Measured values published in PubChem BioAssay AID1159580 (chemical genetic matrix, 2015).
Values joined by “and” are separate entries in the source; they are usually repeats but may differ in a detail not shown here. Equal values may be shown once. Screen size: about 5,500 compounds; about 2,000 (36%) were called active. About 18% were inconclusive and are not listed. Rule as the data show it: active = normalized growth mostly below about 0.91 (no sharp cut-off); inconclusive = no clear call, values can overlap the other calls; inactive = mostly above about 0.92. This is one part of the list.

Assay: chemical genetic growth profiling, strain panel (AID 1159580);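 also: tested at 20 µM; growth read once vehicle control cultures reached saturation at 30 °C; 1 = growth at the plate median or of vehicle wells; lower values mean less growth of the strain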
Details: S. cerevisiae deletion strains, growth OD

Measured: normalized growth

COC(=O)C[C@H]1C(C)(C)[C@@H](OC(C)=O)[C@@H]2CC3C4CC(=O)O[C@@H](c5ccoc5)[C@]4(C)CCC3[C@@]1(C)C2=O (some centres not stated)
inactive: locus YAL013W, strain DEP1, stronger effect = lower value 1 | locus YAL021C, strain ccr4, stronger effect = lower value 0.979 | locus YAL026C, strain drs2, stronger effect = lower value 1.01 | locus YAL030W, strain snc1, stronger effect = lower value 1 | locus YBL061C, strain skt5, stronger effect = lower value 1.02 | locus YBR009C, strain hhf1, stronger effect = lower value 0.988 | locus YBR021W, strain FUR4, stronger effect = lower value 0.965 | locus YBR023C, strain chs3, stronger effect = lower value 1.02 | locus YBR171W, strain sec66, stronger effect = lower value 1.03 | locus YBR229C, strain ROT2, stronger effect = lower value 0.999 | locus YBR231C, strain swc5, stronger effect = lower value 1.01 | locus YBR279W, strain paf1, stronger effect = lower value 1.01 | locus YCL011C, strain gbp2, stronger effect = lower value 1 | locus YCL016C, strain dcc1, stronger effect = lower value 1.01 | locus YCL029C, strain bik1, stronger effect = lower value 0.973 | locus YCL069W, strain vba3, stronger effect = lower value 1.01 | locus YCR088W, strain abp1, stronger effect = lower value 1.01 | locus YDL005C, strain med2, stronger effect = lower value 1.01 | locus YDL035C, strain GPR1, stronger effect = lower value 0.995 | locus YDL040C, strain nat1, stronger effect = lower value 1.01 | locus YDL074C, strain BRE1, stronger effect = lower value 0.985 | locus YDL101C, strain DUN1, stronger effect = lower value 1.02 | locus YDL134C, strain PPH21, stronger effect = lower value 1.04 | locus YDL185W, strain tfp1, stronger effect = lower value 1.02 | locus YDL192W, strain arf1, stronger effect = lower value 0.989 | locus YDR001C, strain nth1, stronger effect = lower value 1.01 | locus YDR069C, strain doa4, stronger effect = lower value 1.01 | locus YDR101C, strain arx1, stronger effect = lower value 0.996 | locus YDR137W, strain rgp1, stronger effect = lower value 1.01 | locus YDR159W, strain sac3, stronger effect = lower value 1.03 | locus YDR162C, strain NBP2, stronger effect = lower value 1.01 | locus YDR195W, strain ref2 0.98 | locus YDR297W, strain sur2, stronger effect = lower value 0.999 | locus YDR318W, strain mcm21, stronger effect = lower value 1.01 | locus YDR334W, strain swr1, stronger effect = lower value 1.01 | locus YDR335W, strain msn5, stronger effect = lower value 1.04 | locus YDR388W, stronger effect = lower value 1.02 | locus YDR392W, strain spt3, stronger effect = lower value 1.02 | locus YDR502C, strain sam2, stronger effect = lower value 1.04 | locus YEL003W, strain gim4, stronger effect = lower value 1.01 | locus YEL037C, strain rad23, stronger effect = lower value 1.01 | locus YEL061C, strain CIN8 (second series), stronger effect = lower value 1.01 | locus YEL061C, strain CIN8, stronger effect = lower value 0.995 | locus YER015W, strain faa2, stronger effect = lower value 1 | locus YER016W, strain bim1, stronger effect = lower value 1.01 | locus YER110C, stronger effect = lower value 1.02 | locus YER111C, strain swi4, stronger effect = lower value 1.02 | locus YER155C, strain BEM2 (second series), stronger effect = lower value 1.03 | locus YER155C, strain BEM2, stronger effect = lower value 1 | locus YER167W, strain BCK2, stronger effect = lower value 0.996 | locus YFR010W, strain ubp6, stronger effect = lower value 1 | locus YGL078C, strain dbp3, stronger effect = lower value 1.01 | locus YGL086W, strain mad1, stronger effect = lower value 1.01 | locus YGL167C, strain pmr1, stronger effect = lower value 1.02 | locus YGL173C, strain kem1, stronger effect = lower value 1.02 | locus YGL227W, strain vid30, stronger effect = lower value 1.02 | locus YGL240W, strain doc1, stronger effect = lower value 1.03 | locus YGL248W, strain PDE1, stronger effect = lower value 1.04 | locus YGL253W, strain hxk2, stronger effect = lower value 1.01 | locus YGR135W, strain pre9, stronger effect = lower value 1.07 | locus YGR252W, strain gcn5, stronger effect = lower value 1.05 | locus YHR013C, strain ard1, stronger effect = lower value 1.02 | locus YHR027C, strain rpn1, stronger effect = lower value 1.02 | locus YHR030C, strain SLT2, stronger effect = lower value 0.994 and 1.02 | locus YHR079C, strain IRE1 (second series), stronger effect = lower value 1.01 | locus YHR079C, strain IRE1, stronger effect = lower value 1.01 | locus YHR094C, strain hxt1, stronger effect = lower value 1.01 | locus YHR129C, strain ARP1, stronger effect = lower value 1.01 | locus YHR142W, strain chs7, stronger effect = lower value 0.997 | locus YHR200W, strain rpn10, stronger effect = lower value 1 | locus YIL066C, strain RNR3, stronger effect = lower value 0.997 | locus YIL073C, strain SPO22, stronger effect = lower value 1.01 | locus YIL125W, strain kgd1, stronger effect = lower value 1 | locus YIR030C, strain dcg1, stronger effect = lower value 1.01 | locus YJL092W, strain hpr5, stronger effect = lower value 1.01 | locus YJL095W, strain BCK1 (second series), stronger effect = lower value 1 | locus YJL095W, strain BCK1, stronger effect = lower value 1.04 and 1.01 | locus YJL115W, strain asf1, stronger effect = lower value 1.01 | locus YJL129C, strain trk1, stronger effect = lower value 1.01 | locus YJL134W, strain LCB3, stronger effect = lower value 0.99 | locus YJL154C, strain vps35, stronger effect = lower value 1 | locus YJL164C, strain tpk1, stronger effect = lower value 1 | locus YJL166W, strain qcr8, stronger effect = lower value 0.999 | locus YJL168C, strain set2, stronger effect = lower value 1.02 | locus YJL187C, strain SWE1 (second series), stronger effect = lower value 1.05 | locus YJR066W, strain TOR1, stronger effect = lower value 0.963 | locus YKL009W, strain mrt4, stronger effect = lower value 0.998 | locus YKL068W, stronger effect = lower value 1.01 | locus YKL085W, strain MDH1 (second series), stronger effect = lower value 1 | locus YKL085W, strain MDH1, stronger effect = lower value 1 | locus YKL160W, strain elf1, stronger effect = lower value 1.02 | locus YKL190W, strain CNB1, stronger effect = lower value 1 | locus YKR001C, strain vps1, stronger effect = lower value 0.995 | locus YKR026C, strain gcn3, stronger effect = lower value 1.01 | locus YKR091W, strain srl3, stronger effect = lower value 1.01 | locus YLL001W, strain dnm1, stronger effect = lower value 1.01 | locus YLL026W, stronger effect = lower value 1 | locus YLL041C, strain sdh2, stronger effect = lower value 1 | locus YLR027C, strain aat2, stronger effect = lower value 0.999 | locus YLR039C, strain RIC1, stronger effect = lower value 0.993 | locus YLR058C, strain SHM2, stronger effect = lower value 1.02 | locus YLR102C, strain apc9, stronger effect = lower value 1.02 | locus YLR113W, strain HOG1, stronger effect = lower value 0.988 | locus YLR221C, strain rsa3, stronger effect = lower value 0.999 | locus YLR258W, strain gsy2, stronger effect = lower value 1.01 | locus YLR262C, strain YPT6 (second series), stronger effect = lower value 0.955 | locus YLR268W, strain sec22, stronger effect = lower value 0.985 | locus YLR320W, strain mms22, stronger effect = lower value 1.02 | locus YLR342W, strain FKS1, stronger effect = lower value 1 | locus YLR357W, strain rsc2, stronger effect = lower value 1.03 | locus YLR370C, strain arc18, stronger effect = lower value 1.02 | locus YLR371W, strain rom2, stronger effect = lower value 0.989 | locus YLR384C, strain iki3, stronger effect = lower value 1.02 | locus YLR418C, strain cdc73, stronger effect = lower value 1.04 | locus YML016C, strain PPZ1, stronger effect = lower value 1.01 | locus YML032C, strain rad52, stronger effect = lower value 0.994 | locus YML120C, strain ndi1, stronger effect = lower value 1.02 | locus YML124C, strain tub3, stronger effect = lower value 1.01 | locus YMR058W, strain fet3, stronger effect = lower value 1.01 | locus YMR078C, strain ctf18, stronger effect = lower value 1.02 | locus YMR125W, strain sto1, stronger effect = lower value 1.01 | locus YMR129W, stronger effect = lower value 0.999 | locus YMR205C, strain PFK2, stronger effect = lower value 1 | locus YMR223W, strain ubp8, stronger effect = lower value 1.01 | locus YMR231W, strain pep5, stronger effect = lower value 1.01 | locus YMR307W, strain GAS1, stronger effect = lower value 0.876 | locus YNL067W, strain RPL9B, stronger effect = lower value 1.05 | locus YNL071W, strain lat1, stronger effect = lower value 1.02 | locus YNL183C, strain NPR1, stronger effect = lower value 0.981 | locus YNL209W, strain ssb2, stronger effect = lower value 0.996 | locus YNL233W, strain BNI4, stronger effect = lower value 0.988 | locus YNL248C, strain rpa49, stronger effect = lower value 1 | locus YNL250W, strain rad50, stronger effect = lower value 1.04 | locus YNL271C, strain bni1, stronger effect = lower value 1.01 | locus YNL298W, strain CLA4, stronger effect = lower value 1.01 | locus YNL307C, strain MCK1, stronger effect = lower value 1.03 | locus YNL322C, strain KRE1 (second series), stronger effect = lower value 1.02 | locus YNR049C, strain mso1, stronger effect = lower value 0.996 | locus YNR052C, strain pop2, stronger effect = lower value 1.04 | locus YOL012C, strain htz1 0.967 | locus YOL147C, strain pex11, stronger effect = lower value 1.01 | locus YOR001W, strain rrp6, stronger effect = lower value 1.01 | locus YOR061W, strain CKA2, stronger effect = lower value 0.992 | locus YOR069W, strain VPS5, stronger effect = lower value 1 | locus YOR070C, strain gyp1, stronger effect = lower value 1.01 | locus YOR080W, strain dia2, stronger effect = lower value 1.01 | locus YOR083W, strain WHI5, stronger effect = lower value 1.02 | locus YOR106W, strain vam3, stronger effect = lower value 0.988 | locus YOR136W, strain idh2, stronger effect = lower value 1.02 | locus YOR144C, strain elg1, stronger effect = lower value 1.02 | locus YOR184W, strain ser1, stronger effect = lower value 0.973 | locus YOR231W, strain MKK1, stronger effect = lower value 1.01 | locus YOR265W, strain rbl2, stronger effect = lower value 1.01 | locus YOR270C, strain vph1, stronger effect = lower value 0.902 | locus YOR290C, strain snf2, stronger effect = lower value 1.02 | locus YOR316C, strain cot1, stronger effect = lower value 1.02 | locus YPL051W, strain arl3, stronger effect = lower value 1.02 | locus YPL078C, strain atp4, stronger effect = lower value 1.03 | locus YPL106C, strain sse1, stronger effect = lower value 1.02 | locus YPL240C, strain hsp82, stronger effect = lower value 1 | locus YPL241C, strain CIN2, stronger effect = lower value 0.988 | locus YPL256C, strain CLN2, stronger effect = lower value 0.996 | locus YPR119W, strain clb2, stronger effect = lower value 1.01 | locus YPR141C, strain kar3, stronger effect = lower value 1.01 | locus YPR163C, strain tif3, stronger effect = lower value 1.03 | locus YPR167C, strain met16, stronger effect = lower value 1.02 | strain wtn01, stronger effect = lower value 1
